According to PubChem BioAssay (NCI):
Compounds without any hit were thinned out: in the full panel of roughly 83,000, 20% have a hit.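 Each cell line was grown in a 96-well plate and treated with one concentration of compound for 48 hours. Values below 10 were considered active.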 Activity calls are given as the source filed them.

Test system: SW-620 colon
Assay: NCI-60 one-dose screen, 48 h (100 = growth as untreated, 0 = no growth, -100 = all killed)
Conditions: 10 µM unless noted

| Compound | growth |
| --- | --- |
| COC(=O)c1ccc(-c2c(-c3ccccc3)c(F)c3oc(C(=O)OC)c(N)c3c2-c2ccccc2)cc1 | 87.1% (inactive) |
| C#CCN(C)CCCOc1ccc(N(C)C(=O)c2cc(C(C)C)c(O)cc2O)cc1Cl | 12.2% (inactive) |
| COc1c2c(c(Br)c3c1C(CCc1ccccc1)N(C)CC3)OCO2 (stereo not given) | 11.9% (inactive) |
| CN(C(=O)CN1C(=O)/C(=C/c2ccco2)SC1=S)C1CCS(=O)(=O)C1 (stereo not given) | 99.9% (inactive) |
| COc1ccc(-c2nnc3c(/C=C/c4ccc(Br)cc4)nc4ccccc4n23)cc1 | -10% (active) |
| CN(C)c1nc(NCCNS(=O)(=O)c2ccc(C3=Nc4c(N)nc(N)nc4NC(c4ccc(Cl)cc4)C3)cc2)nc(N2CCOCC2)n1 (stereo not given) | 82.8% (inactive) |
| CC1=C(C(=O)OCc2ccccc2)C(c2cccc3ccccc23)n2c(nc3ccccc32)N1 (stereo not given) | 23.7% (inactive) |
| NNc1ncnc2sc3c(c12)CCN(Cc1ccccc1)C3 | 46.6% (inactive) |
| c1n[nH]cc1-c1nc2ccc3[nH]ncc3c2c2c1CC1(CC2)COC1 | 8.89% (active) |
| CC[C@]12C=CCN3CC[C@]4(C(=C(C(=O)OC)C1)Nc1cc(OC)c([C@@H]5[C@H]6O[C@H]6[C@@]6(CC)CC(C(=O)OC)=C7Nc8cc(OC)ccc8[C@@]78CCN5[C@@H]68)cc14)[C@@H]32 | 50.4% (inactive) |
| COc1sc(/C=N/NC(=O)c2[nH]c3ccc(Br)cc3c2-c2ccccc2)cc1Br | 6.77% (active) |
| Cc1nc(Nc2ccccn2)sc1C1=NNC(c2ccccc2F)C1 (stereo not given) | 32.1% (inactive) |
| CN1CCN(c2ccc3c4c(cccc24)C(=O)N(c2cccc(-c4nn(-c5ccccc5)cc4-c4nc5ccccc5s4)c2)C3=O)CC1 | 93% (inactive) |
| Cc1ccc2c(c1)nc(-c1ccccc1)n2CC(=O)N=Nc1c(O)[nH]c2ccc(Cl)cc12 | 0.844% (active) |
| O=C(N/N=C/c1ccc(Br)o1)c1[nH]c2ccc(Br)cc2c1-c1ccccc1 | 6.96% (active) |
| COc1cc(/C=C/C(=O)c2ccc(S(=O)(=O)NCCNc3nc(N(C)C)nc(N4CCOCC4)n3)cc2)cc(OC)c1OC | -100% (active) |
| COc1cc(/C=C/C(=O)c2cnn(-c3cc(=O)[nH]c4ccccc34)c2C)cc(OC)c1OC | 24.4% (inactive) |
| Cc1ccccc1Nc1nnc(-c2c[nH]c3ccccc23)o1 | 19.6% (inactive) |
| O=CNc1ccc(-n2cnc3cc(-c4ccc(O)cc4)ccc32)cc1 | 101% (inactive) |
| C#CCN(C)CCCOc1ccc(N(CC)C(=O)c2cc(C(C)C)c(O)cc2O)cc1Cl | 6.65% (active) |
| CCOC(=O)/C(F)=C/C1CC1CCc1ccc(OCC)cc1 (stereo not given) | 92% (inactive) |
| O=C(CSc1nc2c(c(=O)[nH]1)CCCC2)Nc1ccccc1C(=O)O | 116% (inactive) |
| O=C1CCC(N2C(=O)c3cccc(NCCCCCC(=O)N4CCN(c5ccc6nc7c(nc6c5C(F)(F)F)C(=O)c5ncccc5C7=O)CC4)c3C2=O)C(=O)N1 (stereo not given) | -50.9% (active) |
| O=C(c1cc2cc(OCCCN3CCC3)ccc2[nH]1)N1C[C@@H](CCl)c2c1cc(OCc1ccccc1)c1ccccc21 | 0.696% (active) |
| CC(C)C[C@H](NC(=O)CNC(=O)C[C@H]1O[C@@H]2OC3(C)CC[C@H]4[C@H](C)CC[C@@H]([C@H]1C)[C@@]24O3)B(O)O | -0.307% (active) |
